The values that follow come from PubChem BioAssay (EPA / NIEHS).

Several values for one entry are separate records, joined by “and”; a condition that tells them apart may be missing. Equal entries are not always repeated. Activity calls are given as the source filed them. The calls were made as follows: active = hit-call score of the fitted dose curve at least 0.9, where 1 is the maximum; inactive = score below 0.9.

As usually defined, the AC50 is the midpoint of the concentration-response curve, whichever way the signal moves.

Chain of Tumor necrosis factor (Homo sapiens) (P01375 whole entry, looked up): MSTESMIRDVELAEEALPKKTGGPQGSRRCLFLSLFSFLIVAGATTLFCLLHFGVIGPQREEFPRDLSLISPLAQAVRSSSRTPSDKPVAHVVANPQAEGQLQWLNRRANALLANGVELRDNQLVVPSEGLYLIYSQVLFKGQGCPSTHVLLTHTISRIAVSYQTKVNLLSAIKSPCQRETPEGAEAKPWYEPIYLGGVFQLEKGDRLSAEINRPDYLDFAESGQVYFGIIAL

Read-out in the test: Tumor necrosis factor (Homo sapiens) (UniProt P01375)
Kind of test: BSK_LPS_TNFa: BioMAP Diversity Plus: LPS Assay for Tumour Necrosis Factor alpha (TNFa) Biomarker Activity (AID 2283085). Conditions: primary human HUVEC with PBMC; actives raise or lower the signal. The procedure: BSK_LPS is a cell-based, multiplexed-readout assay that uses umbilical vein endothelium and peripheral blood mononuclear cells, a human vascular primary cell co-culture, with measurements taken at 24 hours after chemical dosing in a 96-well plate.BSK_LPS_TNFa is an assay component measured in the BSK_LPS assay. It measures TNF-a antibody related to regulation of gene expression using ELISA technology.Data from the assay component BSK_LPS_TNFa was analyzed into 1 assay endpoint. This assay endpoint, BSK_LPS_TNFa, was analyzed with bidirectional fitting relative to DMSO as the negative control and baseline of activity. Using a type of binding reporter, gain or loss-of-signal activity can be used to understand changes in the signaling as they relate to the gene TNF. Furthermore, this assay endpoint can be referred to as a primary readout, because this assay has produced multiple assay endpoints where this one serves a signaling function. To generalize the intended target to other relatable targets, this assay endpoint is annotated to the cytokine intended target family, where the subfamily is inflammatory factor.
The levels of cell surface (or secreted, indicated by the prefix "s") biomarker endpoints were measured by ELISA. Overt cytotoxicity to cells in confluent adherent cultures (all systems other than the BT system) was assessed by measuring total protein levels using sulforhodamine B (SRB) staining in parallel cultures at the time of biomarker measurements, indicated as SRB endpoints. For proliferation assays for adherent cell types, individual cell types are cultured at sub-confluence and relative cell numbers quantified by SRB staining at time points optimized for each system (48 h: 3C and CASM3C systems; 72 h: BT and HDF3CGF systems; 96 h: SAg system). SRB was performed by staining cells with 0.1% SRB after fixation with 10% TCA and reading wells at 560 nm.Viability and proliferation of PBMC (T cells) was quantified by Alamar Blue reduction for the SAg and BT systems. For PBMC viability (referred to as PBMC Cytotoxicity within the assay endpoint names), cells were plated (75,000/well in a 96-well plate) and then chemical samples added for 1 h before addition of activators, SEB and TSST-1 (20 ng/mL final concentration each). Cells were incubated for 90 h. Then, Alamar Blue (20 uL/well) (Invitrogen, Cat DAL1100) was added for 6 h, and the plates were read with a fluorescence microplate reader at 546/580 nm (excitation/emission). For PBMC proliferation, cells were plated and activated as above but incubated for only 16 h prior to addition of Alamar Blue. Plates were read after 6 h.
With `OCC(F)(F)OC(F)(F)C(F)(F)OC(F)(F)C(F)(F)OC(F)(F)F`, the AC50 was 50.8 µM (active) and 53.5 µM (active).

In the case of `O=c1ssc(Cl)c1Cl`, the outcome was inactive.

In the case of `O=C(O)C(Cl)Cl`, the outcome was inactive.

Turning to `CCOP(=S)(NC(C)C)Oc1ccccc1C(=O)OC(C)C` (stereo not given), the concentration at half-maximal activity (AC50) is 4.8 µM (active). Same read-out and setting: in the case of `Nc1cc2c3c(c1)C(c1ccccc1)=N[C@@H](NC(=O)c1cccnc1)C(=O)N3CC2` it was 1.46 µM (active). Consider `c1ccc(OP(Oc2ccccc2)Oc2ccccc2)cc1`, for which the outcome was inactive. With `CCCCOCCOP(=O)(OCCOCCCC)OCCOCCCC`, the outcome was inactive. On the same count and under the same terms, the same measure for `c1nc[nH]n1`: “inactive”; for `Cc1ccc(N)cc1N`: “inactive”.

Regarding `Cc1cccc(N)c1`, the outcome was inactive. Same read-out and setting: in the case of `c1cc2c3c(cccc3c1)CC2` it was “inactive”; in that of `CCOP(=S)(S)OCC`, “inactive”. On the same count and under the same terms, in the case of `C=CC(=O)OCC(CC)(COC(=O)C=C)COC(=O)C=C` it was “inactive”.

Regarding `CCN(CC)c1ccccc1`, the outcome was inactive. Still for that read-out and setting: in the case of `O=S(=O)(F)C(F)(F)C(F)(F)C(F)(F)C(F)(F)C(F)(F)C(F)(F)C(F)(F)C(F)(F)F` it was “inactive”; in that of `CSC(C)(C)C=NO`, “inactive”. Same read-out and setting: the same measure for `CCC(C)(C)c1ccc(O)cc1`: “inactive”; for `NC(=O)C(F)(F)C(F)(F)F`: “inactive”.

On to `O=P(Oc1ccccc1)(Oc1ccccc1)Oc1ccccc1`, for which the half-maximal activity concentration (AC50) is 3.97 µM (active). As for `CC(C)(C)OOC(C)(C)C`, the result was inactive.

`O=C(O)C(F)(F)OC(F)(F)C(F)(F)OC(F)(F)C(=O)O`: the result was inactive. Regarding `CCCN(CCC)c1c([N+](=O)[O-])cc(C(C)C)cc1[N+](=O)[O-]`, the concentration at half-maximal activity (AC50) is 35.9 µM (active).

`CCCCN(CCCC)SN(C)C(=O)Oc1cccc2c1OC(C)(C)C2`: the AC50 is 35 µM (active).

With `c1ccc2c(c1)Nc1ccccc1S2`, the concentration at half-maximal activity (AC50) is 0.148 µM (active). Regarding `Cc1ccc(O)cc1C`, the outcome was inactive. With `CC(Cl)CN(C)C` (stereo not given), the result was inactive.

`CCOP(=S)(OCC)SCSc1ccc(Cl)cc1`: the result was inactive. Regarding `CCCCC(CC)COP(=O)(Oc1ccccc1)Oc1ccccc1` (stereo not given), the AC50 is 20 µM (active).

As to `Cc1ccc([N+](=O)[O-])cc1C`, the outcome was inactive.

Consider `OCC(F)(F)OC(F)(F)C(F)(F)OC(F)(F)C(F)(F)OC(F)(F)CO`, for which the outcome was inactive. As to `O=[N+]([O-])c1ccccc1`, the result was inactive. Same read-out and setting: the same measure for `c1ccc2c(c1)sc1ccccc12`: “inactive”; for `O=S1(=O)OCC2C(CO1)C1(Cl)C(Cl)=C(Cl)C2(Cl)C1(Cl)Cl` (stereo not given): “inactive”. Same read-out and setting: in the case of `COP(=O)(O)OC` it was “inactive”. Still for that read-out and setting: the same measure for `N#Cc1cc([N+](=O)[O-])ccc1N`: “inactive”.

As for `O=C(O)C(F)(F)C(F)(F)C(=O)O`, the outcome was inactive. Take `ClC(Cl)=C(c1ccc(Cl)cc1)c1ccccc1Cl`: the AC50 was 31.7 µM (active). `COP(=O)(CCC(=O)NCO)OC`: the outcome was inactive. Same read-out and setting: the same measure for `CC(O)C(F)(F)C(F)(F)F` (stereo not given): “inactive”; for `Nc1ccc([N+](=O)[O-])cc1Cl`: “inactive”.
